Test results as given in PubChem BioAssay (NCATS).
Records with an inconclusive call do not appear. Activity calls are given as the source filed them. The call rests on the fitted dose curve; in most records, active means well fitted curve in the direction sought with a large enough effect; inconclusive means small, poorly fitted or top-dose-only effect, or another doubt; inactive means no such curve, though single readings can be large; an effect the other way counts as inactive or inconclusive.

Tests used:
[1] = Quantitative highthroughput screen to assess conditional lethalithy of NOMO1 cells grown in RPMI1640 with untreated serum (RPMI+s) (AID 1963876); conditions: NOMO1 AML cells in RPMI+serum, CellTiter-Glo viability, 48 h; series mostly up to 45.8 µM; further: nearly all actives have a fitted effect of over 35% in size; further: potency means the concentration at half of the fitted maximal effect;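 on viability: 100% = DMSO wells and 0% = empty wells without cells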
Method in brief: (§1)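 Each medium arm—HPLM with 10% dialyzed FBS, or RPMI1640 with 5 mM glucose and 10% untreated or dialyzed FBS—was screened against an 11-point, 3-fold compound titration for 48 h at 37 °C, with CellTiter-Glo luminescence as endpoint.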

[2] = Quantitative highthroughput screen to assess conditional lethalithy of NOMO1 cells grown in Human Plasma-Like Medium with dialyzed fetal bovine serum (HPLM+ds) (AID 1963878); conditions: NOMO1 AML cells in HPLM+ds, CellTiter-Glo viability, 48 h; series mostly up to 45.8 µM; further: nearly all actives have a fitted effect of over 35% in size; further: potency means the concentration at half of the fitted maximal effect;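 on viability: 100% = DMSO wells and 0% = empty wells on each plate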
Method in brief: as §1

[3] = Quantitative highthroughput screen to assess conditional lethalithy of P12 Ichikawa cells grown in Human Plasma-Like Medium with dialyzed fetal bovine serum (HPLM+ds) (AID 1963879); conditions: ATP luminescence, 48 h; Potency: viability; series mostly up to 45.8 µM; further: nearly all actives have a fitted effect of over 35% in size; further: potency means the concentration at half of the fitted maximal effect
Method in brief: as §1

[4] = Quantitative highthroughput screen to assess conditional lethalithy of P12 Ichikawa cells grown in RPMI1640 with dialyzed fetal bovine serum (RPMI+ds) (AID 1963880); conditions: ATP luminescence, 48 h; Potency: P12-Ichikawa viability; series mostly up to 45.8 µM; further: nearly all actives have a fitted effect of over 35% in size; further: potency means the concentration at half of the fitted maximal effect;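 on viability: 100% = DMSO wells and 0% = empty wells on each plate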
Method in brief: as §1

[5] = Quantitative highthroughput screen to assess conditional lethalithy of P12 Ichikawa cells grown in RPMI1640 with untreated serum (RPMI+s) (AID 1963881); conditions: ATP luminescence, 48 h; Potency: viability; series mostly up to 45.8 µM; further: nearly all actives have a fitted effect of over 35% in size; further: potency means the concentration at half of the fitted maximal effect;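 on viability: 100% = DMSO wells and 0% = empty wells without cells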
Method in brief: as §1

[6] = Quantitative highthroughput screen to assess conditional lethalithy of SEM cells grown in RPMI1640 with unreated serum (RPMI+s) (AID 1963883); conditions: SEM B-ALL cells, CellTiter-Glo viability, 48 h; series mostly up to 45.8 µM; further: nearly all actives have a fitted effect of over 35% in size; further: potency means the concentration at half of the fitted maximal effect;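 on viability: 100% = DMSO wells and 0% = empty wells without cells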
Method in brief: as §1

[7] = Quantitative highthroughput screen to assess conditional lethalithy of SEM cells grown in RPMI1640 with dialyzed fetal bovine serum (RPMI+ds) (AID 1963884); conditions: SEM B-ALL cells, RPMI+dialyzed FBS, CellTiter-Glo viability, 48 h; series mostly up to 45.8 µM; further: nearly all actives have a fitted effect of over 35% in size; further: potency means the concentration at half of the fitted maximal effect;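 on viability: 100% = DMSO control wells and 0% = empty wells without cells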
Method in brief: as §1

[8] = Quantitative highthroughput screen to assess conditional lethalithy of SEM cells grown in Human Plasma-Like Medium with dialyzed fetal bovine serum (HPLM+ds) (AID 1963882); conditions: SEM B-ALL cells in HPLM+ds, CellTiter-Glo viability, 48 h; series mostly up to 45.8 µM; further: nearly all actives have a fitted effect of over 35% in size; further: potency means the concentration at half of the fitted maximal effect
Method in brief: as §1

[9] = Quantitative highthroughput screen to assess conditional lethalithy of NOMO1 cells grown in RPMI1640 with dialyzed fetal bovine serum (RPMI+ds) (AID 1963877); conditions: NOMO1 in RPMI+dialyzed FBS viability, ATP luminescence, 48 h; series mostly up to 45.8 µM;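 further: 100% = DMSO control wells and 0% = empty wells; nearly all actives have a fitted effect of over 30% in size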
Method in brief: as §1

[10] = Cellular viability qHTS for adrenocortical cancer (ACC) cell line SW-13 (AID 1963989); conditions: SW-13 ACC cells viability, CellTiter-Glo, 48 h; activity (max response): active compounds read low; further: nearly all actives have a fitted effect of over 65% in size; further: potency means the concentration at half of the fitted maximal effect;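 on activity (max response): cells grown in serum-free medium with ITS supplement; on the % scale 0 is the no-effect control and ±100 the full control effect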
Method in brief: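 Luminescent ATP read-out (CellTiter-Glo, 20 min at room temperature) measured metabolically competent SW-13 cells after 48 h compound treatment. Final concentrations spanned up to 46 uM; bortezomib served as positive control.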

[11] = Cellular viability qHTS for adrenocortical cancer (ACC) cell line NCI-H295R (AID 1963990); conditions: CellTiter-Glo ATP luminescence, 48 h; series mostly up to 46.1 µM; further: nearly all actives have a fitted effect of over 60% in size; further: potency means the concentration at half of the fitted maximal effect
Method in brief: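 IC50 and maximal efficacy derive from four-parameter logistic modelling of titration curves, with reads scaled between DMSO-only wells (0%) and doxorubicin hydrochloride (100% inhibition). Compounds spanned up to 46 uM over 48 h.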

| SMILES | Potency [1] | Potency [2] | Potency [3] | Potency [4] | Potency [5] | Potency [6] | Potency [7] | Potency [8] | Potency [9] | activity (max response) [10] | Potency [11] | Potency [10] |
| --- | --- | --- | --- | --- | --- | --- | --- | --- | --- | --- | --- | --- |
| CN[C@@H]1C[C@H]2O[C@@](C)([C@H]1OC)n1c3ccccc3c3c4c(c5c6ccccc6n2c5c31)C(=O)N[C@H]4O | 833 nM (active) | 590 nM (active) | 743 nM (active) | 590 nM (active) | 418 nM (active) | 332 nM (active) | 526 nM (active) |  |  |  |  |  |
| CN(C)CCC=C1c2ccccc2COc2ccc(CC(=O)O)cc21 | inactive | inactive | inactive | inactive | inactive | inactive | inactive | inactive |  |  |  |  |
| CC(C)(C)OC(=O)CN(Cc1ccc(Cl)cc1)Cc1ccc([N+](=O)[O-])s1 | inactive |  |  |  | inactive |  |  |  | inactive | -11.1% (inactive) | inactive |  |
| Cc1cnc(Nc2ccc(F)cc2Cl)nc1-c1c[nH]c(C(=O)N[C@H](CO)c2cccc(Cl)c2)c1 | 1050 nM (active) | 1660 nM (active) |  |  |  |  |  |  |  |  | 14100 nM (active) | 20000 nM (active) |
| CC1(C)O[C@H]2C[C@@H]3[C@H]4CCC5=CC(=O)C=C[C@]5(C)[C@@]4(F)[C@@H](O)C[C@]3(C)[C@]2(C(=O)CO)O1 | 9350 nM (active) |  | 1480 nM (active) | 264 nM (active) | 743 nM (active) |  |  |  |  |  |  |  |
| CC[C@@H]1C(=O)N(C)c2cnc(Nc3ccc(C(=O)NC4CCN(C)CC4)cc3OC)nc2N1C1CCCC1 | 66.2 nM (active) |  | 26.4 nM (active) | 33.2 nM (active) | 33.2 nM (active) | 46.9 nM (active) | 46.9 nM (active) | 37.2 nM (active) |  |  |  | 35.5 nM (active) |
| c1ccc(-c2nn3c(c2-c2ccnc4cc(OCCN5CCOCC5)ccc24)CCC3)nc1 | inactive | 18700 nM (active) | inactive | inactive | inactive | inactive |  |  |  |  | inactive |  |
